Source: ChEMBL document CHEMBL3433997, “St. Jude Leishmania screening dataset” (2016)

Columns and labels:
Type in all cases: functional
[1] = target: Solute carrier family 2, facilitated glucose transporter member 1 (Homo sapiens) (UniProt P11166); experiment: ST_JUDE_LEISH: Cytotoxicity at 2uM final concentration against transgenic Leishmania Mexicana promastigotes LmGLUT1 that are glucose transport deficient and complemented with the human glucose transporter GLUT1. Activity is measured by DNA content using SYBR green in vitro
[2] = target: Hexose transporter 1 (Plasmodium falciparum) (UniProt O97467); experiment: ST_JUDE_LEISH: Cytotoxicity at 2uM final concentration against transgenic Leishmania Mexicana promastigotes LmPfHT that are glucose transport deficient and complemented with the Plasmodium falciparum hexose transporter. Activity is measured by DNA content using SYBR green in vitro
[3] = target: Glucose transporter (Leishmania mexicana) (UniProt O61059); experiment: ST_JUDE_LEISH: Cytotoxicity at 2uM final concentration against transgenic Leishmania Mexicana promastigotes LmGT2 that are glucose transport deficient and complemented with the L. Mexicana glucose transporter 2. Activity is measured by DNA content using SYBR green in vitro

Chain of Solute carrier family 2, facilitated glucose transporter member 1 (Homo sapiens) (P11166 whole entry): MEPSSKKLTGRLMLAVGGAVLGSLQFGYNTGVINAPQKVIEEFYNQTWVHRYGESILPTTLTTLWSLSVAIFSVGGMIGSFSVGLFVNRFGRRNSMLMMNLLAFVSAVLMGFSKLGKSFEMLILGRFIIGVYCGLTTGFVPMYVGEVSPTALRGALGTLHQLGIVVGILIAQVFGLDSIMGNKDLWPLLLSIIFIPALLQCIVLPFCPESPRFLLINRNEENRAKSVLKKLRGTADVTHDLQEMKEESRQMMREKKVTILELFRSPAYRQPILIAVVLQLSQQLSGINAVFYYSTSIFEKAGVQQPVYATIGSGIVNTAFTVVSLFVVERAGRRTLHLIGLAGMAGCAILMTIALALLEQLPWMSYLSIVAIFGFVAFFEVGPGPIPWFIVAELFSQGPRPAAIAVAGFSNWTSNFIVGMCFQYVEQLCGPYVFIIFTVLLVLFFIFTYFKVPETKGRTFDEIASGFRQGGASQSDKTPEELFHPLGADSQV

## O=c1cc(NCCCNCc2cccc(SC(F)(F)F)c2)[nH]c2ccccc12
[1]
  inhibition: 3.33%
[2]
  inhibition: 3.61%
[3]
  inhibition: 3.15%

## Clc1ccc2c(NCc3ccccn3)ccnc2c1
[1]
  inhibition: 9.87%
[2]
  inhibition: 10.9%
[3]
  inhibition: 4.77%

## CC(CN1CCN(C)CC1)C(=O)Nc1ccc(-c2cccc(-c3nc4cc(C(F)(F)F)ccc4[nH]3)c2)cc1 (configuration not stated)
[1]
  inhibition: -0.51%
[2]
  inhibition: 0.32%
[3]
  inhibition: -2.84%

## CNc1ccc(CNCc2ccc(-c3ccc(-c4nc5cc(C(F)(F)F)ccc5[nH]4)cc3)cc2)cc1
[1]
  inhibition: 0.54%
[2]
  inhibition: -1.86%
[3]
  inhibition: 9.71%

## CO/C(=C\C=C\c1cc2cc(Cl)c(Cl)cc2[nH]1)C(=O)NCCCN1CCN(C2CCCCC2)CC1
[1]
  inhibition: 8.66%
[2]
  inhibition: 5.7%
[3]
  inhibition: 2.31%

## O=C(Nc1ccc2c(c1)CCN(C1CCC1)CC2)c1ccc(-n2ccnc2)cn1
[1]
  inhibition: 1.81%
[2]
  inhibition: 2.97%
[3]
  inhibition: 2.28%

## O=C(/C=C/c1ccc(Cl)c(Cl)c1)NCCCCCCN1CCN(C(=O)Nc2cc(F)cc(F)c2)CC1
[1]
  inhibition: 5.47%
[2]
  inhibition: 5.75%
[3]
  inhibition: 7.38%

## Cc1ccc(-c2ccc3c(c2)C=C(C(=O)NC2CCN(CCNC(=O)c4cccc(C(F)(F)F)c4)CC2)CCC3)cc1
[1]
  inhibition: 5.7%
[2]
  inhibition: 7.43%
[3]
  inhibition: 7.77%

## CCOc1ccc(N2C(N)=NC(N)=NC2(C)C)cc1
[1]
  inhibition: 4.38%
[2]
  inhibition: 3.86%
[3]
  inhibition: 4.06%

## Cc1cccc2nc(-c3cccc(-c4ccc(CNCCCN5CCCC5=O)cc4)c3)[nH]c12
[1]
  inhibition: 9.26%
[2]
  inhibition: 6.82%
[3]
  inhibition: 6.5%

## CS(=O)(=O)c1ccc(-c2cncc(Cl)n2)cc1
[1]
  inhibition: 3.73%
[2]
  inhibition: 3.42%
[3]
  inhibition: 10.2%

## c1cn(-c2ccc(CNc3nccc(Nc4ccc(OCCN5CCOCC5)cc4)n3)cc2)cn1
[1]
  inhibition: -0.35%
[2]
  inhibition: -0.43%
[3]
  inhibition: 0.98%

## CN(C)Cc1ccc2cc(NC(=O)c3ccc(-c4ccc(Cl)cc4)cc3)ccc2c1
[1]
  inhibition: -1.97%
[2]
  inhibition: 3.04%
[3]
  inhibition: 2.55%

## C=CCN(c1nc(NC)nc(NCc2c(OC)cccc2OC)n1)C1CCCC1
[1]
  inhibition: 5.12%
[2]
  inhibition: 3.87%
[3]
  inhibition: 1.88%

## CC(C)CNCc1ccc(-c2cccc(CN(CCN(C)C)C(=O)CCC3CCCC3)c2)cc1
[1]
  inhibition: 30%
[2]
  inhibition: 23.7%
[3]
  inhibition: 11.2%

## COc1ccc2nc(-c3cc(-c4ccc(NC(=O)CN5CCOCC5)cc4)cnc3N)[nH]c2c1
[1]
  inhibition: 17.5%
[2]
  inhibition: 44.4%
[3]
  inhibition: 11.7%

## COc1ccccc1NC(=O)Nc1cccc(-c2ccc(-c3nc4cc(C(F)(F)F)ccc4[nH]3)cc2)c1
[1]
  inhibition: 2.16%
[2]
  inhibition: 2.07%
[3]
  inhibition: 0.72%

## CN1CCN(c2ccnc3ccc(NC(=O)Cc4ccc(-c5ccncc5)c5ccccc45)cc23)CC1
[1]
  inhibition: -3.69%
[2]
  inhibition: 0.37%
[3]
  inhibition: -0.2%

## CCc1ccc(CN2CCC(NC(=O)c3cc(-c4ccc(N(C)C)cc4)cs3)C2)cc1 (configuration not stated)
[1]
  inhibition: 1.27%
[2]
  inhibition: 4.08%
[3]
  inhibition: 6.01%

## CNCCNCc1ccc(-c2ccc(-c3nc4cc(C(F)(F)F)ccc4[nH]3)cc2)cc1
[1]
  inhibition: -0.49%
[2]
  inhibition: 3.17%
[3]
  inhibition: 2.46%

## O=c1c(Br)ccccc1Br
[1]
  inhibition: 1.2%
[2]
  inhibition: 3.16%
[3]
  inhibition: 2.97%

## Cn1nc(C(F)(F)F)c(-c2ccc(F)cc2)c1NC(=O)Nc1ccc(F)cc1F
[1]
  inhibition: 2.96%
[2]
  inhibition: 2.65%
[3]
  inhibition: 2.29%

## CCC(C)Oc1ccc(CCCON2C(N)=NC(N)=NC2(C)C)cc1 (configuration not stated)
[1]
  inhibition: 12.6%
[2]
  inhibition: 20.2%
[3]
  inhibition: 13.8%

## Brc1ccc(C=NNc2nc3ccccc3[nH]2)cc1
[1]
  inhibition: 6.61%
[2]
  inhibition: 4.26%
[3]
  inhibition: 2.59%

## Cc1cccc(CNc2ncc(C)c(NCCC(=O)Nc3ccccc3)n2)c1
[1]
  inhibition: 15.3%
[2]
  inhibition: 12.7%
[3]
  inhibition: 6.61%

## CCc1ccc(N2C(N)=NC(N)=NC2(C)C)cc1
[1]
  inhibition: 0.74%
[2]
  inhibition: 1.29%
[3]
  inhibition: 2.09%

## CCCN(CCC)CCCN(CCCN(CCC)CCC)c1cc(C)nc(Nc2ccc3cc(Br)ccc3c2)n1
[1]
  inhibition: 50.9%
[2]
  inhibition: 35.1%
[3]
  inhibition: 37.8%

## O=S(=O)(NCCN1CCCC1)c1ccc(-c2ccc(CNC3Cc4ccccc4C3)cc2)s1
[1]
  inhibition: 5.8%
[2]
  inhibition: 12.6%
[3]
  inhibition: 1.34%

## CNc1ccc(CNCc2cccc(-c3ccc(-c4nc5ccccc5[nH]4)s3)c2)cc1
[1]
  inhibition: 1.37%
[2]
  inhibition: 1.02%
[3]
  inhibition: 0.87%

## COc1ccc(NC(=O)Nc2cccc(-c3ccncc3)c2)cc1N1CCN(C)CC1
[1]
  inhibition: 6.92%
[2]
  inhibition: 7.39%
[3]
  inhibition: 7.22%

## O=C(Nc1ccccc1)OCCOc1ccc(CC2SC(=O)NC2=O)cc1 (configuration not stated)
[1]
  inhibition: 2.13%
[2]
  inhibition: 3.76%
[3]
  inhibition: 2.23%

## Cc1cc(C=C2SC(=Nc3ccccc3)N(C3CCCC3)C2=O)c(C)n1-c1ccc(Cl)cc1
[1]
  inhibition: 0.96%
[2]
  inhibition: 0.85%
[3]
  inhibition: 1.29%

## Clc1cc(Cl)c2c(c1)C(NCCCNc1nc3ccccc3[nH]1)CCO2 (configuration not stated)
[1]
  inhibition: 18.5%
[2]
  inhibition: 43.3%
[3]
  inhibition: 28.1%

## Oc1cccc(-c2nc(-c3cccc(I)c3)c(-c3ccc(-c4nc(-c5cccc(O)c5)[nH]c4-c4cccc(I)c4)cc3)[nH]2)c1
[1]
  inhibition: 4.52%
[2]
  inhibition: 4.72%
[3]
  inhibition: 4.57%
